High-throughput results deposited in PubChem BioAssay by National Center for Advancing Translational Sciences (NCATS).
Tau FP inhib = qHTS for Inhibitors of Tau Fibril Formation, Fluorescence Polarization. K18 P301L tau heparin fibrillization, Alexa594 FP, 6 h. AID 1468, 2008. Potency, µM (top dose mostly 57.7 µM), actives largely listed as inhibitors. hit rate 0.39% among 280,000; note: nearly all actives have a fitted effect of over 55% in size
Target sequence (P10636 561-689 P618L limits assumed): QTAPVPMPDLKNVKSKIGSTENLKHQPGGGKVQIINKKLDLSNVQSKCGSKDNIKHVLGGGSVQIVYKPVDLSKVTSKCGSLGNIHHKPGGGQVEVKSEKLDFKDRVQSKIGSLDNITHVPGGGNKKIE
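Recombinant K18 P301L […], labeled with Alexa 594 at 0.24 uM over 15 uM unlabeled; heparin inducer 20 uM final; 37 C, 6 hr; FP endpoint.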
Tau fluor counter = Counterscreen qHTS for Inhibitors of Tau Fibril Formation, Fluorescence Polarization. AID 1463, 2008. Potency, µM (doses to about 57.7 µM). hit rate 0.93% among 280,000. tau K18 P301L Alexa594 fluorescence, heparin fibrillization; note: nearly all actives have a fitted effect of over 55% in size
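Human tau K18 P301L (15 uM unlabeled, 0.24 uM Alexa 594-labeled) in 100 mM sodium acetate pH 7 with 20 uM heparin, 6 hr at 37 C. ThT 30 uM added, 1 hr ambient; Alexa 594 FP and total fluorescence read at 555/632 nm.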
ALDH1A1 inh = qHTS Assay for Inhibitors of Aldehyde Dehydrogenase 1 (ALDH1A1). Purified ALDH1A1, NADH fluorescence, propionaldehyde substrate. Potency, µM (highest dose often 75.3 µM), most hits filed as inhibitors. hit rate 7.3% among 220,000. AID 1030, 2008; active = well fitted inhibition curve with a large enough effect, not every such curve was filed as active; inconclusive = small, poorly fitted or top-dose-only effect, or another doubt; inactive = no such curve, though single readings can be large or run the other way
Target sequence (P00352 whole entry, looked up): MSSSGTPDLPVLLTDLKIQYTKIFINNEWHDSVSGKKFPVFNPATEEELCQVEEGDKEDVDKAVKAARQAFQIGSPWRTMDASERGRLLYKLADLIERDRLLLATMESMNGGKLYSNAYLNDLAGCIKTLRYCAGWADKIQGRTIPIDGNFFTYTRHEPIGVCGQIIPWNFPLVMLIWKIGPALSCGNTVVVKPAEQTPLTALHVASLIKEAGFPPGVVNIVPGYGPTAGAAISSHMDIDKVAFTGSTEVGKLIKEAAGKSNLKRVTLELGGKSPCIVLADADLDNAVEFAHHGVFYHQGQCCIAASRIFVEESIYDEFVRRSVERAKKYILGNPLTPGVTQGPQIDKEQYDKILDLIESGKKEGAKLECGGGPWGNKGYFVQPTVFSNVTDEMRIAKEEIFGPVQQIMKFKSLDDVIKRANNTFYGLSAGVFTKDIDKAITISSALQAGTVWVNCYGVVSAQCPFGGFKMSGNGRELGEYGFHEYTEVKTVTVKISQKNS
HPGD inh = qHTS Assay for Inhibitors of HPGD (15-Hydroxyprostaglandin Dehydrogenase); 15-hydroxyprostaglandin dehydrogenase [NAD(+)] (Homo sapiens), P15428; purified HPGD, NADH fluorescence kinetic, PGE2 substrate; Potency, µM, hits mostly inhibitors; hit rate 4.3% among 150,000; AID 894, 2007; active = well fitted inhibition curve with a large enough effect, not every such curve was filed as active; inconclusive = small, poorly fitted or top-dose-only effect, or another doubt; inactive = no such curve, though single readings can be large or run the other way
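NADH formation kinetics: reaction with 30 uM PGE2 and 1 mM NAD+ (final), 20 nM enzyme, Tris-HCl pH 8 with Tween 20, after 15 min compound preincubation at room temperature. Fluorescence change, last versus first of five reads.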
NPSR antag = qHTS Assay for Antagonists of the Neuropeptide S Receptor: cAMP Signal Transduction; Q6W5P4; CHO-NPSR cells, cAMP TR-FRET, antagonist mode; Potency, µM (doses to about 38.3 µM), hits mostly inhibitors; hit rate 1% among 220,000; note: nearly all actives have a fitted effect of over 50% in size
Tau ThT inhib = qHTS for Inhibitors of Tau Fibril Formation, Thioflavin T Binding. recombinant tau K18 P301L (four-repeat tau fragment), heparin-induced fibrillization, ThT fluorescence. AID 1460, 2008. hit rate 2.1% among 270,000. Potency, µM (doses to about 57.4 µM), usual class: inhibitors. Microtubule-associated protein tau (Homo sapiens), P10636; note: nearly all actives have a fitted effect of over 55% in size
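In this qHTS, human K18 P301L tau is incubated with compound and heparin for 6 hr at 37 C, and Thioflavin T fluorescence then reports fibril load.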
A number is an active result; - = inactive; ? = inconclusive; . = no result shown; ! = not active in a repeat; [ ] = remark or other dose. Shown are actives, neighbours in structure and some others; about 9.5% of the full set was active somewhere. Unless noted, calls come from the whole dose curve; as a rule, active = well fitted curve in the direction sought with a large enough effect; inconclusive = small, poorly fitted or top-dose-only effect, or another doubt; inactive = no such curve, though single readings can be large; an effect the other way counts as inactive or inconclusive.

SMILES	Tau FP inhib	Tau fluor counter	ALDH1A1 inh	HPGD inh	NPSR antag	Tau ThT inhib
COc1ccc(-c2cc(-c3ccccc3)nc(-c3ccc4c(c3)NC(=O)CO4)c2)cc1	?	?	?	?	-	-
O=C(CSc1ccccc1C(=O)O)c1ccc([N+](=O)[O-])cc1	-	-	15.8µM	.	-	?
CC(=O)N(c1ccccc1)C1CCCC1	-	-	-	-	-	-
O=C(N/N=C\c1ccc(Cl)s1)C1COc2ccccc2O1 (centres undefined)	-	-	.	.	?	.
CC(C)c1ccc(NC(=O)c2cnc3sc(N4CCCC4)nn3c2=O)cc1	-	-	.	.	.	-
O=C(Nc1cc(F)ccc1F)C1COc2ccccc2C1 (centres undefined)	-	-	.	.	.	-
Cc1ccc(Cn2c(/C=C/c3ccco3)nc3ccccc32)cc1	?	?	?	?	-	25µM
NC(=O)SCC(=O)Nc1ccc(Cl)cc1	?	-	?	4.5µM	-	?
CCN(CC)c1ccc(/C=N/NS(=O)(=O)c2ccc(C)c([N+](=O)[O-])c2)cc1	-	?	20µM	.	-	?
Cc1ccc(SCC(=O)NCC(C)C)cc1	-	-	-	15.8µM	-	-
Cc1nc(C)c(-c2csc(N)n2)s1	-	-	-	.	-	-
CCCCOC(=O)c1[nH]c2c(c1C)C(=O)CC(c1cc(OC)c(OC)c(OC)c1)C2 (centres undefined)	-	-	5µM	-	-	-
CCc1ccc2c(c1)C1(NN=C(c3ccc(C)cc3)S1)C(=O)N2 (centres undefined)	-	?	?	?	-	?
CC(C)C(NS(=O)(=O)c1ccc2c(c1)oc(=O)n2C)C(=O)NCCc1ccccc1 (centres undefined)	-	-	.	.	.	-
Cc1ccccc1NC(=O)c1c(C)oc2ccc(O)c(CN3CCN(C)CC3)c12	-	-	.	.	.	-
O=C(NCc1nc2ccccc2[nH]1)c1cccc(Cl)c1	-	-	.	.	.	-
COc1ccc(NC(=O)c2c(NCc3ccc(C)o3)sc3c2CCC(C)C3)cc1 (centres undefined)	?	?	.	.	.	25µM
Cc1ccc(-n2c(O)c(/C=N/c3ncn[nH]3)c3ccccc3c2=O)cc1	-	-	?	.	-	-
CCCCCOC(=O)CSc1nc2c(c(=O)[nH]c(=O)n2C)n1CCc1ccccc1	-	-	25.1µM	25.1µM	-	?
CCc1nc2ccccc2nc1N1CCN(S(=O)(=O)c2ccccc2)CC1	-	-	.	.	?	-
CN(c1ccc(C(=O)Nc2ccc(CC#N)cc2)cc1)S(C)(=O)=O	-	-	?	.	-	-
O=C(/C=C/c1ccccc1[N+](=O)[O-])OCC(=O)c1ccccc1	-	-	?	.	-	-
Cc1cc(N2CCN(C)CC2)nc2ccc(NC(=O)Nc3ccc(Cl)cc3)cc12	-	10µM[quencher]	.	.	.	13µM
Cc1cc(C=C2C(=O)CCCC2=O)c(C)n1-c1ccccc1	-	-	?	-	-	?
CCCN(CCC)S(=O)(=O)c1ccc(C(=O)N2CCC(=O)c3ccccc32)cc1	-	-	18µM	-	-	-
SMILES	Tau FP inhib	Tau fluor counter	ALDH1A1 inh	HPGD inh	NPSR antag	Tau ThT inhib
COc1ccc(CN(C)CC(=O)Nc2ccccc2-c2ccccc2)c(OC)c1	-	-	2.8µM	.	-	-
Cc1ccc(C2C(/C=C3/SC(=S)NC3=O)=C(c3cccs3)Oc3ccccc32)cc1 (centres undefined)	-	?	-	-	?	13µM
Cc1noc(C)c1C(=O)Nc1sc2c(c1C(N)=O)CCC2	-	-	?	?	?	-
CC(C)(C)c1ccc(C(=O)NCC(=O)OCC(=O)c2ccc3c(c2)-c2ccccc2C3)cc1	-	-	-	-	-	-
CCCCCn1c(=O)c2ccccc2n2c(CCl)nnc12	-	-	25µM	.	-	-
COc1ccc(NC(=O)C2CCCO2)cc1Cl (centres undefined)	-	-	?	15.8µM	-	-
CCc1nnc(NC(=O)C2CCCCC2)s1	-	-	25.1µM	?	-	-
Cc1ccc(SCCNC(=O)c2ccccc2C)cc1	-	-	-	16µM	-	-
CC(C)(C)NCCOCCOc1ccccc1-c1ccccc1	-	-	25µM	-	-	-
COc1ccc(OC)c(Nc2nc(-c3sc(NC(=O)c4ccccc4)nc3C)cs2)c1	-	?	-	-	-	?
COc1ccc(NC(=O)C2CCC(=O)N2S(=O)(=O)c2ccc(C)cc2)c(OC)c1 (centres undefined)	-	-	-	-	-	-
O=C1NN(c2ccc(F)cc2)C(=O)/C1=C\C=C\c1ccco1	?	?	?	-	-	13µM
COc1cc(C2Nc3ccc4ncccc4c3C3=C2C(=O)CCC3)cc(OC)c1O (centres undefined)	-	-	-	-	-	?
CCOC(=O)C1CCN(C(=O)c2ccc3c(c2)OCO3)CC1	-	-	-	-	-	-
Cc1cc(C)cc(OCC(=O)N(Cc2ccc(N(C)C)cc2)C2CCS(=O)(=O)C2)c1 (centres undefined)	-	-	.	.	-	-
CC(C)CCn1c(=O)c2ccccc2n2c(CCl)nnc12	-	-	25µM	.	?	-
Cc1ccc(NC(=O)CCC(=O)O)cc1F	-	-	-	-	-	-
